# Most compounds without a hit are left out; they make up all but 3.4% or so of the library.
# RGS12 GoLoco inh = inhibitors of human Gai1-RGS12 GoLoco interaction (red fluorophore); AID 880; Potency, µM (series often up to 61.6 µM), inactives show top-dose activity, negative = inhibition, usual class: inhibitors; Gai1:RGS12 GoLoco peptide FP, rhodamine, 10 min; P63096; 230,000 compounds, 0.44% hits; active means well fitted inhibition curve with a large enough effect, not every such curve was filed as active; inactive means no such curve, though single readings can be large or run the other way; further: nearly all actives have a fitted effect of over 30% in size
# Tau fluor counter = counter-screen for tau fibril formation inhibitors | tau K18 P301L Alexa594 fluorescence, heparin fibrillization | Potency, µM (top dose mostly 57.7 µM), for inactives: top-dose activity change, negative = decrease | 280,000 compounds, 0.93% hits; further: nearly all actives have a fitted effect of over 55% in size
#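 Human tau K18 P301L (15 uM unlabeled, 0.24 uM Alexa 594-labeled) in 100 mM sodium acetate pH 7 with 20 uM heparin, 6 hr at 37 C. ThT 30 uM added, 1 hr ambient; Alexa 594 FP and total fluorescence read at 555/632 nm.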
# JMJD2E inh = blocks human JMJD2E demethylase activity | B2RXH2 | JMJD2E catalytic domain, FDH-coupled NADH fluorescence (FDH is formaldehyde dehydrogenase) | Potency, µM (top dose mostly 57.1 µM), without a hit: at the highest dose activity change, negative = inhibition, most hits filed as inhibitors | 230,000 compounds, 1.6% hits | AID 2147; active means well fitted inhibition curve with a large enough effect, not every such curve was filed as active; inconclusive means small, poorly fitted or top-dose-only effect, or another doubt; inactive means no such curve, though single readings can be large or run the other way;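 further: 0% = wells with enzyme and -100% = buffer wells without enzyme; nearly all actives have a fitted effect of over 50% in size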
# Target sequence (B2RXH2 1-337 limits assumed): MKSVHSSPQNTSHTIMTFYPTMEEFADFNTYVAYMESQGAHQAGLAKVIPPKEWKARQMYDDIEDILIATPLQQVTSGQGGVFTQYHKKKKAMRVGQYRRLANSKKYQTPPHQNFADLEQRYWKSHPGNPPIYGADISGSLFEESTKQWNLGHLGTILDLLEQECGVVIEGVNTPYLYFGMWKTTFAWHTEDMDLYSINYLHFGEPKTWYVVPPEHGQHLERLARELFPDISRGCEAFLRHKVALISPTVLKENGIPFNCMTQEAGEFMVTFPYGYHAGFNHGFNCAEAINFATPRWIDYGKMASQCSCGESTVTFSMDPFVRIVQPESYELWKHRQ
# Tau FP inhib = inhibitors of human tau fibril formation; P10636; K18 P301L tau heparin fibrillization, Alexa594 FP, 6 h; Potency, µM (highest dose often 57.7 µM), without a hit: at the highest dose activity, negative = inhibition, most hits filed as inhibitors; 280,000 compounds, 0.39% hits; AID 1468; further: nearly all actives have a fitted effect of over 55% in size
# Target sequence (P10636 561-689 P618L limits assumed): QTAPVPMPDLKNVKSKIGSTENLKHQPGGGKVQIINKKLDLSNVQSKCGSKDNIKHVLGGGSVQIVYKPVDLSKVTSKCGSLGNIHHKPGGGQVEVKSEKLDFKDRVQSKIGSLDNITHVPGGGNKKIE
#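 Read-out: fluorescence polarization of Alexa 594-labeled tau (0.24 uM), 555 nm excitation, 632 nm emission. Mixtures held 15 uM unlabeled K18 P301L, compound and 20 uM heparin, pH 7 acetate buffer, incubated 6 hr at 37 C.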
# Tau ThT inhib = inhibitors of human tau fibril formation, thioflavin T binding. P10636. recombinant tau K18 P301L (four-repeat tau fragment), heparin-induced fibrillization, ThT fluorescence. Potency, µM (series often up to 57.4 µM), inactives show at the top dose activity, negative = inhibition, most hits filed as inhibitors. 270,000 compounds, 2.1% hits. AID 1460; further: nearly all actives have a fitted effect of over 55% in size
#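 Heparin-induced fibrillization of the P301L-mutant K18 repeat-domain fragment of human tau was followed by ThT binding in quantitative high-throughput format.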
# * marks the source's active call; other numbers are inactive results; ? = inconclusive; / = not tested or not shown; [ ] = another dose, or the depositor's remark. Unless noted, the call rests on the fitted dose curve; in most records, active means well fitted curve in the direction sought with a large enough effect; inconclusive means small, poorly fitted or top-dose-only effect, or another doubt; inactive means no such curve, though single readings can be large; an effect the other way counts as inactive or inconclusive. Unless noted, on the % scale 0 is the no-effect control and ±100 the full control effect; potency means the concentration at half of the fitted maximal effect.
SMILES,RGS12 GoLoco inh,Tau fluor counter,JMJD2E inh,Tau FP inhib,Tau ThT inhib
CCOC(=O)C1(C)/C(=N/Nc2cccc(Cl)c2)C(=O)C(=O)N1c1ccccc1 (centres undefined),2%,-16%,-11%,-4%,20µM*
Cc1ccc2[nH]c(-c3cccc(F)c3)cc(=O)c2c1,8%[88.7 µM],-24%[126 µM],?,?,-18%[126 µM]
COc1cc(/C=N/NC(=O)c2sc3ccccc3c2Cl)ccc1OC(=O)c1ccc([N+](=O)[O-])cc1,-11%,?,4%,3%,1.3µM*
Nc1c(C(=O)N/N=C/c2cccnc2)oc2nc(-c3ccco3)cc(-c3ccco3)c12,17%,?,?,?,16µM*
CCOC(=O)c1c(C)oc2ncnc(Nc3ccc(OC)cc3OC)c12,/,-1%,/,7%,1%
CCOc1ccc(N=Nc2c(N)[nH][nH]c2=O)cc1,-18%,11%,-5%,12%,8%
O=C(Nc1cccc(C(F)(F)F)c1)Oc1ccc(Cl)c2cccnc12,-9%,?,?,20µM*,-15%
COc1ccc(-n2c(=O)c3c(c4cc(OC)ccc4n3C)n(Cc3cc(C)ccc3C)c2=O)cc1,/,1%,/,4%,5%
C/C=C1/C(=O)C[C@@H]2[C@H]3CCC4=CC(=O)CC[C@]4(C)[C@@H]3CC[C@]12C,3%,-6%,/,-9%,?
COc1cc(C(c2c(C)[nH][nH]c2=O)c2c(C)[nH][nH]c2=O)ccc1OCc1ccc([N+](=O)[O-])cc1,-9%,?,?,-7%,10µM*
Oc1ccc(NCc2ccc(OCc3ccccc3)cc2)cc1,/,?,/,-7%,?
C/C(=N/Nc1ccc([N+](=O)[O-])cc1)c1ccc(C)cc1C,13%,10µM*[quencher],-9%,?,4.5µM*
Cc1cc(C)[n+]2[nH]c(N)c(N=Nc3ccccc3)c2n1,-3%,-21%,-9%,4%,16µM*
O=Cc1sc(=O)n(Cc2cccc(C(=O)O)c2)c1Cl,-20%,-9%,9%,10µM*,13µM*
O=C1C2=C(NC(=S)NC2c2ccc(Cl)cc2)NC(c2ccc(Cl)cc2)N1c1ccc(Cl)cc1 (centres undefined),3%,?,-20%,?,32µM*
CN1/C(=C/C(=O)CSc2ccccc2C(=O)O)C(C)(C)c2ccccc21,195%,?,3%,4%,?
CCN(c1ccccc1)c1ncnc2c1cnn2-c1ccc(OC)cc1,/,-13%,/,13%,-17%
COc1ccc(C2C=C(c3ccccc3)Nc3nc(NC(=O)/C=C/c4ccc(F)cc4)nn32)cc1 (centres undefined),/,-13%,/,2%,-15%
CCOc1cc(CNc2ccc(N3CCCC3)cc2)cc(Cl)c1OC,-2%,?,16µM*,7.1µM*,3.5µM*
Cn1c(N)c(C(=O)COC(=O)c2cc(-c3ccccc3)nc3ccccc23)c(=O)n(Cc2ccccc2)c1=O,54%,?,?,14µM*,-1%
COc1cc(NCc2ccc3nc(N)nc(N)c3c2C)cc(OC)c1OC,2%,?,/,?,20µM*
CC(C)(C)NC(=O)NC(=O)CSc1ncn[nH]1,-5%,0%,-4%,0%,-3%
O=C(O)c1ccc(N=Nc2c(O)[nH]c3ccccc23)cc1,3%,-10%,-9%,5%,16µM*
CC(C)C1CCC(C(=O)NC(Cc2ccccc2)C(=O)O)CC1 (centres undefined),20µM*,-5%,-2%,-4%,-15%
O=C(CCc1nc2cccnc2n1Cc1ccccc1)NCc1cccc(Cl)c1,/,-20%,/,-8%,-17%
SMILES,RGS12 GoLoco inh,Tau fluor counter,JMJD2E inh,Tau FP inhib,Tau ThT inhib
O=C(N/N=C\c1ccc(-c2ccccc2[N+](=O)[O-])o1)C1COc2ccccc2O1 (centres undefined),0%,?,-1%,?,13µM*
COc1cccc(CNC(=O)CN(C)S(=O)(=O)c2ccc3[nH]c4c(c3c2)CCCC4)c1,/,?,/,?,-4%
Cc1ccc[n+](-c2nc([O-])sc2/C=N/Nc2ccc([N+](=O)[O-])cc2)c1,1%,-24%,-5%,-4%,14µM*
CC(=O)c1ccc(NC(=O)CSc2nccn2C)cc1,8%,-12%,-2%,-7%,-6%
CC(C)C(=O)N1CCN(c2ccc(NC(=O)c3ccc([N+](=O)[O-])o3)cc2Cl)CC1,-3%,-8%,3%,0%,?
CCCCCc1cc(=O)oc2c(C(CCN3CCCCC3)c3ccc(OC)cc3)c(OC)cc(OC)c12 (centres undefined),8%,20%,?,6%,-17%
Cc1ccc(NCc2ccccc2OCc2ccccc2F)cc1,6%,?,2%,12%,-15%
COc1ccc(/C=N/c2c(-c3ccco3)nc3ccccn23)cc1OC,-7%,22µM*[quencher],?,?,22µM*
O=C1NNC(c2ccccc2)=N/C1=C\c1ccccc1Cl,2%,-8%,-3%,?,?
Cc1ccccc1C(=O)N1CCN(c2ccc(NC(=O)c3ccc4c(c3)OCO4)cc2)CC1,12%,?,?,7%,13µM*
CN(C)c1ccc(N=Nc2ccccc2C(=O)OCC(=O)N2CCCC2)cc1,8%,-24%,1%,6%,13µM*
CCN(C(=O)CSc1nc2ccccc2n1Cc1ccc(F)cc1Cl)c1ccccc1,/,12%,/,0%,-2%
Cc1ccc(NC(=O)c2sc3ncnc(N(C)C4CCCCC4)c3c2C)c(C)c1,/,-6%,/,9%,-14%
COc1ccc(NC(=O)CC2C(=O)N(c3ccc(C)cc3)C(=O)N2CCc2ccccc2)cc1 (centres undefined),/,?,/,-10%,5%
Cc1ccccc1NC(=O)CSc1nnc(-c2ccco2)c(-c2ccco2)n1,14%,?,?,8.9µM*,7.9µM*
CC(=O)Nc1sc(N/N=C\c2ccco2)nc1-c1cccs1,6%,?,-23%,?,16µM*
CC[n+]1c(S(=O)(=O)[O-])ccc2ccc(C)cc21,1%,2%,?,-1%,4%
CCc1cccc(NC(=O)c2c(N3CCCC3=O)c3cc(C)ccc3n2C)c1,/,-11%,/,5%,-15%
COc1cc(C(Nc2ccccn2)c2ccc3ccc(C)nc3c2O)cc(OC)c1O (centres undefined),-26%,?,22µM*,?,16µM*
O=C(Nc1cc(Cl)cc(Cl)c1)c1ccc(F)c(S(=O)(=O)NC2CCCC2)c1,/,?,/,10µM*,1%
